KB-V1 MDR tox: kills drug-selected multidrug resistant KB-V1 cells | KB-V1 MDR cells viability, CellTiter-Glo, 72 h | Potency, µM (top dose mostly 46.1 µM), hits mostly cytotoxic | 400,000 tested, 3.4% active | AID 1347076; also: nearly all actives have a fitted effect of over 60% in size
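KB-V1, DMEM (no phenol red) + 10% FBS; cpd pin-transferred, titration series; 72 h, 37 degrees C; CellTiter-Glo, luminescence. Data normalized, curve-fit.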
HT1080 IDH1KD tx: HT-1080 IDH1 knockdown cell toxicity (counter line). HT-1080 IDH1 knockdown viability, ATP luminescence, 48 h. Potency, µM (top dose mostly 46.1 µM), for the others: at the highest dose activity, negative = toxicity, usual class: cytotoxic. 360,000 tested, 2% active;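 also: 0% = DMSO wells and -100% = cell-free medium wells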
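Knockdown cells (IDH1KD HT-1080) received compounds 2 h after plating at 750 cells/well and were kept 48 h at 37 °C in 5% FBS RPMI. A CellTiter-Glo luminescence read gave % activity for curve fitting.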
KB-3-1 cytotox: kills parental KB-3-1 adenocarcinoma cells; Potency, µM (highest dose often 46.1 µM), actives largely listed as cytotoxic; AID 1347075; KB-3-1 viability, CellTiter-Glo ATP luminescence, 72 h; 400,000 tested, 1.4% active; also: nearly all actives have a fitted effect of over 60% in size
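Using CellTiter-Glo luminescence, growth of non-resistant KB-3-1 adenocarcinoma cells is assessed 72 h after pin-tool compound addition at 37 °C. Normalized responses across the concentration series yield fitted curves.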
HT1080-NT tox: kills 2HG-producing HT-1080-NT fibrosarcoma cells; Potency, µM (titrated, usually from 46.1 µM), inactives show at the highest dose activity, negative = less viability, actives largely listed as cytotoxic; HT-1080-NT fibrosarcoma viability, CellTiter-Glo ATP luminescence, 48 h; 360,000 tested, 1.6% active;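 also: NT is the 2HG producing partner of a matched IDH1 knockdown line; 0% = DMSO-treated cells and -100% = media-only wells without cells; nearly all actives have a fitted effect of over 55% in size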
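A 48-hour cytotoxicity screen used HT-1080-NT cells plated 2 hours before compound delivery. ATP-based CellTiter-Glo luminescence measured viability, normalized to DMSO and no-cell controls.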
* hit, by the source's call; [ ] = dose if it differs, or a comment. An excerpt weighted towards active compounds, which were near 5.7% of everything screened. Calls follow the shape of the dose curve; as a rule, active = well fitted curve in the direction sought with a large enough effect; inconclusive = small, poorly fitted or top-dose-only effect, or another doubt; inactive = no such curve, though single readings can be large; an effect the other way counts as inactive or inconclusive. Unless noted, % is scaled to controls: 0 for no effect and ±100 for the full control effect; potency is read from the fitted curve at half-maximal effect.

For Cc1cccc(NC(=S)NNC(=O)c2nn(C)cc2Cl)c1 the results were KB-V1 MDR tox inactive, HT1080 IDH1KD tx 2.8%, KB-3-1 cytotox inactive and HT1080-NT tox 16.2%.
O=S(=O)(NCc1ccncc1)c1ccc(F)c(F)c1 was read as KB-V1 MDR tox inconclusive, HT1080 IDH1KD tx -16.6%, KB-3-1 cytotox inactive and HT1080-NT tox 1.5%.
Screening COc1cc2ncnc(NCc3ccc(C)o3)c2cc1OC returned KB-V1 MDR tox inactive, HT1080 IDH1KD tx 0.5%, KB-3-1 cytotox inactive and HT1080-NT tox 0.2%.
O=C1[C@@H](Oc2ccccc2)[C@@H](c2cnc3ccccc3c2)N1c1ccccc1 was read as KB-V1 MDR tox inactive, HT1080 IDH1KD tx 20.6µM*, KB-3-1 cytotox inactive and HT1080-NT tox inconclusive.
For CN(C)S(=O)(=O)c1ccc2c(c1)N(CC(=O)NCc1ccc(F)cc1)C(=O)CS2 the results were KB-V1 MDR tox inactive and KB-3-1 cytotox inactive.
For O=C(Cc1cccs1)Nc1cccc(-c2nc3cc4ccccc4cc3[nH]2)c1 the results were KB-V1 MDR tox inconclusive, HT1080 IDH1KD tx inconclusive, KB-3-1 cytotox inconclusive and HT1080-NT tox 23.1µM*.
For Cc1cccc2cc(CN(Cc3ccccc3)C(=O)c3cccc(F)c3)c(Cl)nc12 the results were KB-V1 MDR tox 18.4µM*, HT1080 IDH1KD tx -2.4%, KB-3-1 cytotox inactive and HT1080-NT tox -26.0%.
For COc1ccc(C(=O)c2ccc(Cl)cc2)c2ccccc12 the results were KB-V1 MDR tox inconclusive, HT1080 IDH1KD tx -27.5%, KB-3-1 cytotox inconclusive and HT1080-NT tox -23.6%.
Screening O=S(Cc1ccc(Cl)cc1)c1ncc(CO)n1Cc1ccccc1 (stereo not drawn) returned KB-V1 MDR tox inactive, HT1080 IDH1KD tx -0.1%, KB-3-1 cytotox 16.4µM* and HT1080-NT tox -4.3%.
`CC(C)CCn1c(SC(C)C#N)nc2ccccc2c1=O` (stereo not drawn) gave KB-V1 MDR tox inactive and KB-3-1 cytotox inactive.
CCn1c2ccccc2c2cc(C3C(C#N)=C(N)Oc4n[nH]c(COC)c43)ccc21 (stereo not drawn) was read as KB-V1 MDR tox inactive, HT1080 IDH1KD tx 8.91µM*, KB-3-1 cytotox inactive and HT1080-NT tox 11.2µM*.
Screening CCOc1ccc(Nc2ccc(S(=O)(=O)N3CCOCC3)cc2[N+](=O)[O-])cc1 returned KB-V1 MDR tox inconclusive, HT1080 IDH1KD tx -9.2%, KB-3-1 cytotox inactive and HT1080-NT tox -6.1%.
For N#CC1C=Cc2c(ccc3ccccc23)N1C(=O)c1ccccc1 (stereo not drawn) the results were KB-V1 MDR tox inactive, HT1080 IDH1KD tx inconclusive, KB-3-1 cytotox 0.461µM* and HT1080-NT tox 1.84µM*.
Screening O=C(/C=C/c1cccc(F)c1)NNC(=O)c1ccncc1 returned KB-V1 MDR tox 8.2µM*, HT1080 IDH1KD tx -29.8%, KB-3-1 cytotox inconclusive and HT1080-NT tox -8.1%.
`COc1ccc(/C=C/C(=O)c2ccccc2)cc1Cn1nnc2ccccc21` gave KB-V1 MDR tox 20.6µM*, HT1080 IDH1KD tx inconclusive, KB-3-1 cytotox inactive and HT1080-NT tox inconclusive.
For CC(C)C(O)(C(=O)NNc1ccccc1)C(C)C the results were KB-V1 MDR tox inactive, HT1080 IDH1KD tx 11.2%, KB-3-1 cytotox inactive and HT1080-NT tox 14.4%.
`CN(C)c1ccc(NC(=S)Nc2ccc3c(c2)c(=O)n(C)n3-c2ccc(C(C)(C)C)cc2)cc1` gave KB-V1 MDR tox inactive, HT1080 IDH1KD tx 18.4µM*, KB-3-1 cytotox inactive and HT1080-NT tox inconclusive.
Screening C[C@H](NC(=O)c1[nH]cnc1C(=O)Nc1ccccc1F)c1ccccc1 returned KB-V1 MDR tox 18.4µM*, HT1080 IDH1KD tx -6.8%, KB-3-1 cytotox inconclusive and HT1080-NT tox -14.1%.
CC(C)c1ccc(CNc2n[nH]c(-c3ccco3)n2)cc1 was read as KB-V1 MDR tox inactive and KB-3-1 cytotox inactive.
Screening COCCNCCCCOc1ccccc1-c1ccccc1 returned KB-V1 MDR tox inconclusive, HT1080 IDH1KD tx -21.0%, KB-3-1 cytotox inactive and HT1080-NT tox -1.9%.
N#Cc1nc(COc2ccc(-c3ccccc3)cc2)oc1N1CCC(C(N)=O)CC1 was read as KB-V1 MDR tox inactive and KB-3-1 cytotox inactive.
Screening Cc1ccc2c(Sc3ccccc3)c(C(=O)NCc3ccccc3F)[nH]c2c1 returned KB-V1 MDR tox inactive and KB-3-1 cytotox inactive.
For COc1ccc(OC)c(NC(=O)c2cn3c4c(ccc(Cl)c4c2=O)OC(C)C3)c1 (stereo not drawn) the results were KB-V1 MDR tox inactive and KB-3-1 cytotox inactive.
For CCOc1cc(C(=O)Nc2cc(C)ccc2OC)ccc1OCC(=O)N1CCCCC1 the results were KB-V1 MDR tox 7.31µM*, HT1080 IDH1KD tx -1.1%, KB-3-1 cytotox inactive and HT1080-NT tox 7.9%.
For COc1cccc(C(=O)Nc2cccc(OCc3cc(=O)n4c5c(sc4n3)CCCC5)c2)c1 the results were KB-V1 MDR tox inactive and KB-3-1 cytotox inactive.
For O=C(Nc1ccc(-c2nc3ccccc3o2)cc1)c1ccc(N2C(=O)C3C4C=CC(C4)C3C2=O)cc1 (stereo not drawn) the results were KB-V1 MDR tox 4.11µM*, HT1080 IDH1KD tx 0.0%, KB-3-1 cytotox inactive and HT1080-NT tox 3.1%.
Screening COc1ccccc1CNC(=O)c1cc2cc3ccc(Cl)cc3nc2o1 returned KB-V1 MDR tox inconclusive and KB-3-1 cytotox inactive.
Screening O=C(CN1C(=O)CCc2cc(Br)ccc21)Nc1ccc(OC(F)(F)F)cc1 returned KB-V1 MDR tox inactive and KB-3-1 cytotox inactive.
`C(=C\c1c[nH]c2ccccc12)/c1ccnc2ccccc12` gave KB-V1 MDR tox inactive and KB-3-1 cytotox inactive.
`S=C(NCCC1=CCCCC1)Nc1ccc(Cl)cc1` gave KB-V1 MDR tox 7.31µM*, HT1080 IDH1KD tx 6.7%, KB-3-1 cytotox inactive and HT1080-NT tox 15.6%.
Cc1cccc(OCc2nnc(SCC(=O)c3cccs3)n2C)c1C was read as KB-V1 MDR tox 16.4µM*, HT1080 IDH1KD tx -22.9%, KB-3-1 cytotox inactive and HT1080-NT tox 0.3%.
For Cc1ccccc1N(C(=O)c1snc(C(N)=O)c1N)C(C(=O)NC1CCCCC1)c1ccc(O)cc1 (stereo not drawn) the results were KB-V1 MDR tox inactive, HT1080 IDH1KD tx 9.2µM*, KB-3-1 cytotox inconclusive and HT1080-NT tox inconclusive.
O=C(/C=C/c1ccccc1)C1C(=O)c2ccccc2C1=O was read as KB-V1 MDR tox 3.66µM*, HT1080 IDH1KD tx -1.8%, KB-3-1 cytotox inconclusive and HT1080-NT tox 3.4%.
For CC(=O)N1c2ccc(S(=O)(=O)N3CCCCCC3)cc2CC1C(=O)NC(C)C (stereo not drawn) the results were KB-V1 MDR tox inactive and KB-3-1 cytotox inactive.

Bioassay records as filed in PubChem.
